# Compound activity: PubChem BioAssay, National Center for Advancing Translational Sciences (NCATS)
# USP1 inh: Inhibitors of USP1/UAF1: Primary Screen | recombinant USP1/UAF1, Ub-Rhodamine cleavage fluorescence | 390,000 tested, 0.23% active | Potency, µM (titrated, usually from 57.1 µM), without a hit: at the highest dose activity change, negative = inhibition, most hits filed as inhibitors | Ubiquitin carboxyl-terminal hydrolase 1 (Homo sapiens), O94782; further: potency means the concentration at half of the fitted maximal effect; nearly all actives have a fitted effect of over 60% in size
# Target sequence (O94782 whole entry, looked up): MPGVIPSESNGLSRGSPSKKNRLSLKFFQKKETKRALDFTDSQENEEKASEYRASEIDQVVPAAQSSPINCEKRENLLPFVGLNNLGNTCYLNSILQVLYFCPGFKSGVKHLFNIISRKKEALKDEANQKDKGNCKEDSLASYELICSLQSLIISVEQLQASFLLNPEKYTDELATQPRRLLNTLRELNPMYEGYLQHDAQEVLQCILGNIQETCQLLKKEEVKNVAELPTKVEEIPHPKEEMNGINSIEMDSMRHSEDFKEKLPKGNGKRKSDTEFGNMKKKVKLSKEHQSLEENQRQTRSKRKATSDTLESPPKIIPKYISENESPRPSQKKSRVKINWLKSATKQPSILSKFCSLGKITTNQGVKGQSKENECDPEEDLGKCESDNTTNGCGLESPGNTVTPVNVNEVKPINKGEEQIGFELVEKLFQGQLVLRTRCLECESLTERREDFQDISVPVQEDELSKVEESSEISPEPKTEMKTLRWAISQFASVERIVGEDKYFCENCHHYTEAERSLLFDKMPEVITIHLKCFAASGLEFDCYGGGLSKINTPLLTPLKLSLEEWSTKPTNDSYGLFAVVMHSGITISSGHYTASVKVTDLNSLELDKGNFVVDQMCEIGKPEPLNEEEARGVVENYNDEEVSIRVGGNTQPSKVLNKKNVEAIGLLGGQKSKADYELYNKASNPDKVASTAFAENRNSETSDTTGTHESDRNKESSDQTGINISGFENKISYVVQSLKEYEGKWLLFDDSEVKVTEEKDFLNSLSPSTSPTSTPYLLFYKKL
#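 1 nM enzyme complex + cpd, 15 min RT; start with Ub-Rho 150nM final; kinetic fluorescence ex 480/em 540, 6 reads q60 s. Buffer 50mM HEPES pH 7.8, 0.5mM EDTA, 0.1 mg/ml BSA, 1mM TCEP, 0.01% Tween-20.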
# Coupling enz: qHTS Assay for Inhibitors of Fructose-1,6-bisphosphate Aldolase from Giardia Lamblia: Coupling assay counterscreen | 290,000 tested, 0.67% active | coupling enzyme system counterscreen, AmpLite Red fluorescence | activity change, negative = inhibition, % at 58.2 µM, hits read low | AID 2472, 2010; in the data active means activity change below about -30%
#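 Counterscreen of the coupled detection system alone, without aldolase: glyceraldehyde-3-phosphate coupling enzymes plus AmpLite Red readout. Compounds at 57.5 uM final, 10 min RT preincubation, 20 min RT reaction, fluorescence 525/598 nm.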
# Tau ThT inhib: qHTS for Inhibitors of Tau Fibril Formation, Thioflavin T Binding | Potency, µM (series often up to 57.4 µM), for inactives: top-dose activity, negative = inhibition, actives largely listed as inhibitors | recombinant tau K18 P301L, heparin-induced fibrillization, ThT fluorescence | Microtubule-associated protein tau (Homo sapiens), P10636 | 270,000 tested, 2.1% active | AID 1460, 2008; further: potency means the concentration at half of the fitted maximal effect; nearly all actives have a fitted effect of over 55% in size
#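 Tau K18 P301L fragment (15 uM unlabeled plus 0.24 uM Alexa 594-labeled) in 100 mM sodium acetate pH 7 with compound, fibrillization induced by 20 uM heparin for 6 hr at 37 C. Thioflavin T (30 uM) added, fluorescence read after 1 hr (ex 450, em 510 nm).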
# Tau FP inhib: qHTS for Inhibitors of Tau Fibril Formation, Fluorescence Polarization; Microtubule-associated protein tau (Homo sapiens), P10636; K18 P301L tau heparin fibrillization, Alexa594 FP, 6 h; Potency, µM (series often up to 57.7 µM), inactives show at the top dose activity, negative = inhibition, actives largely listed as inhibitors; 280,000 tested, 0.39% active; AID 1468, 2008; further: potency means the concentration at half of the fitted maximal effect; nearly all actives have a fitted effect of over 55% in size
#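 Compound effects on tau fibrillization are measured by Alexa 594 fluorescence polarization (ex 555, em 632 nm). K18 P301L tau is used at 15 uM with 0.24 uM labeled tracer, and 20 uM heparin induces aggregation over 6 hr at 37 C.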
# Tau fluor counter: Counterscreen qHTS for Inhibitors of Tau Fibril Formation, Fluorescence Polarization; tau K18 P301L Alexa594 fluorescence, heparin fibrillization; Potency, µM (titrated, usually from 57.7 µM), inactives show top-dose activity change, negative = decrease; 280,000 tested, 0.93% active; AID 1463, 2008; further: potency means the concentration at half of the fitted maximal effect; nearly all actives have a fitted effect of over 55% in size
#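 Human tau K18 P301L (15 uM unlabeled, 0.24 uM Alexa 594-labeled) in 100 mM sodium acetate pH 7 with 20 uM heparin, 6 hr at 37 C. ThT 30 uM added, 1 hr ambient; Alexa 594 FP and total fluorescence read at 555/632 nm.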
# * = called active by the depositor; u = inconclusive; x = not tested or not shown; [ ] = remark or other dose. Sampled rows, rich in hits. Any-hit rate of the full collection: about 2.3%. Unless noted, the call rests on the fitted dose curve; in most records, active means well fitted curve in the direction sought with a large enough effect; inconclusive means small, poorly fitted or top-dose-only effect, or another doubt; inactive means no such curve, though single readings can be large; an effect the other way counts as inactive or inconclusive. On the % scale 0 is the no-effect control and ±100 the full control effect.
SMILES,USP1 inh,Coupling enz,Tau ThT inhib,Tau FP inhib,Tau fluor counter
O=C1CCC[C@@H](C2=CCCCC2=O)C1,x,0,-15%[11.5 µM],u,-15%[11.6 µM]
Cc1nc2c(C(=O)Nc3ccc(N4CCCC(O)C4)cc3)snc2c(=O)[nH]1 (stereo not drawn),-23%,-3,x,-1%,u
Cc1cc(NC(=O)CN(C)S(=O)(=O)c2ccc3c(c2)CCCC(=O)N3)ccc1Br,-26%,x,-7%,-5%,-24%
CCOC(=O)N1CCN(Cc2nc3cc(NC(=O)c4ccc(F)cc4)ccc3n2C(C)C)CC1,4%,x,-5%,0%,-10%
Cc1ccc2nc(SCC(=O)Nc3ccc(F)c([N+](=O)[O-])c3)[nH]c2c1,-11%,0,u,-9%,28µM*[quencher]
N=C1/C(=C\c2coc3ccccc3c2=O)C(=O)N=C2SC(c3ccncc3)=NN12,28µM*,6,13µM*,u,-24%
O=C(Nc1cc(Cl)cc(Cl)c1)c1ccc(F)c(S(=O)(=O)N2CCN(c3ccccc3F)CC2)c1,-1%,x,4%,20µM*,-30%
COc1ccc(NC(=O)Cn2c(=O)n(Cc3ccccc3OC)c(=O)c3cccnc32)cc1Cl,6%,x,20%,25µM*,-27%
CN(C)C(=O)c1ccc2c(c1)N(CC(=O)NCc1ccc(F)cc1)C(=O)C1CCCCN21 (stereo not drawn),-9%,x,-2%,-3%,0%
COc1cccc(CNC(=O)C2CCN(Cc3cc4ccccc4n3Cc3ccc(C)cc3)CC2)c1,-21%,x,-11%,-7%,-22%
O=C1/C(=C\c2ccco2)SC(=S)N1C1CCCCC1,x,0,x,x,x
CC(C)(C)c1ccc(C(=O)NC(=S)NCc2ccco2)cc1,-24%,x,x,x,x
COc1ccc(NC(=O)Nc2nnc(N(C)C3CCCCC3)s2)c(OC)c1,u,x,u,3%,u
COc1ccc(-c2cc(=O)n(-c3nc4ccccc4[nH]3)[nH]2)cc1,-11%,-5,32µM*,-17%,u
C=CCc1cccc(/C=N/c2ncccc2O)c1O,-23%,-43*,u,-3%,-8%
CN(C)NC(=S)Nc1cccc(C(F)(F)F)c1,u,8,-9%,9%,-5%
CCN(Cc1nc(-c2ccc(OC)cc2)oc1C)S(=O)(=O)c1ccc(C)cc1,-23%,x,-14%,11%,-16%
O=C(c1ccco1)N1CCC2(CC1)CCN(c1ccncc1)CC2,x,3,x,x,x
CCOC(=O)c1c(C)oc2c1c(C=NCc1ccccn1)c(O)c1ccccc12,u,-53*,13µM*,-8%,u
CC(C)=CCc1c(O)cc2oc3c(CC=C(C)C)c(O)c(O)c(CC=C(C)C)c3c(=O)c2c1O,-12%,-10,u,-5%,14µM*[quencher]
CN1CCN(/N=C/c2ccc(-c3ccc([N+](=O)[O-])cc3Cl)o2)CC1,-24%,0,11µM*,11%,u
CCOC(=O)CC(NC(=O)CCc1c(C)nc2c(-c3ccccc3)c(C)nn2c1C)c1ccc(C)cc1 (stereo not drawn),-23%,x,-10%,2%,-9%
CC1=C(C#N)C(=O)N(C2CCS(=O)(=O)C2)C(=O)/C1=C\c1ccco1 (stereo not drawn),x,-31*,x,u,u
O=[N+]([O-])c1ccc(S(=O)(=O)N/N=C/c2ccco2)cc1,-6%,3,-8%,-2%,-9%
COc1ccc(/C=C/c2nc(-c3ccccc3O)n[nH]2)cc1OC,-21%,-1,10%,u,16µM*[quencher]
SMILES,USP1 inh,Coupling enz,Tau ThT inhib,Tau FP inhib,Tau fluor counter
CCN(CC)c1ccc(C=C(c2nnnn2-c2ccccc2)c2nnnn2-c2ccccc2)cc1,u,-1,-14%,11%,-25%
Cn1cccc1-c1nc2ccc(NC(=O)c3ccccc3)cc2[nH]1,1%,-2,u,11%,u
O=C(O)c1ccc(-n2c(O)c(C=C3N=c4ccccc4=N3)sc2=S)cc1,-6%,-2,18µM*,4%,u
O=C(Cc1ccccc1)NC1(O)C(=O)c2ccccc2C1=O,u,-9,x,u,-13%
C=CCN1CC(C(=O)N(CCCN(C)C)C(=O)NCC)CC2c3cccc4[nH]cc(c34)CC21 (stereo not drawn),x,-1,x,x,x
Cc1ccc(-n2c(=O)c3c(c4cc(C)ccc4n3C)n(CC(=O)NCc3ccccc3)c2=O)cc1,-23%[11.4 µM],x,10%,-4%,10%
N#CC1=C(N)C(C#N)(C#N)C(c2cccnc2)C2CC(c3ccccc3)CC=C12 (stereo not drawn),-22%,3,25µM*,u,-29%
COc1cc(/C=C2\SC(=O)N(c3cccc(Cl)c3)C2=O)cc([N+](=O)[O-])c1O,-20%,13,8.9µM*,2%,u
CC1=C(O)C(=O)C(C2=C(O)C(=O)C(C)=C(O)C2=O)=C(O)C1=O,-16%,x,x,x,x
CC(Cc1cccs1)NC(=O)Nc1ccc(Cl)cc1 (stereo not drawn),-18%,0,-5%,-11%,-29%
O=C(Nc1ccc(Cl)cc1)c1cc2c(cc1O)[nH]c1ccccc12,-14%,2,u,-1%,4µM*[quencher]
N=C1/C(=C\c2coc3ccc(O)cc3c2=O)C(=O)N=C2SC=CN12,28µM*,0,13µM*,-14%,u
COc1ccc(NC(=O)Nc2cccs2)cc1Cl,-16%,-3,u,u,10µM*[quencher]
O=C(NC(=S)Nc1ccc(N2CCOCC2)cc1)c1cccc(Cl)c1,2%,0,13µM*,9%,u
Cc1cc(Nc2cccc(C(F)(F)F)c2)nc2ccc(NC(=O)c3cccc(Cl)c3)cc12,-21%,x,u,u,7.1µM*[quencher]
COc1cccc2c1C(=O)c1ccc3ccccc3c1C2=O,-9%,3,u,u,u
CCN1C(=NCCc2c[nH]c3ccccc23)N[C@@H](c2ccccc2)C(C(=O)OC)=C1C,x,0,x,x,x
Cc1ccc(CN(C(=O)COc2ccc(C(C)C)cc2)C2CCS(=O)(=O)C2)o1 (stereo not drawn),-1%,x,-6%,-14%,-16%
CC1=CN2C(=N)/C(=C/c3ccc(Sc4ccc(C)cc4)o3)C(=O)N=C2S1,u,0,7.9µM*,-5%,u
CC(C)OC(C)C,x,0,x,x,x
